# Results as given in the supplement of paper PMC8728848.
# About 410 targets per protein were measured; listed, in parts, are those with the strongest signals and a random draw of the rest.
# B1: B725 (Bifidobacterium sp) (protein)
# chain: MNNTTRAVIATAAIGALLIPLAGCGNTTTSSGKTELTVWSWDASIDRAAKSFMKANPDITVKVSNVGSTEETYTALNNAAQAGSGLPDVTLIEYLAIPQFVHSDTLMDLSKVYNTAKLKDTFTPGTWNSVNINGGLYAMPADSGPMAYFYDKDVFDKAGISEPPTTWDEFYEDAKKIRATGSYITSDSGDAGLFNAMMWAMGGHAYKLNDDKLTINIAKDKGAQRFMDLWQKMRDEDLIDVHTKTWTDDWMKSLGDGSIASLISGAWMANNLLQGVPQATGKFRVALLPTIDGTPINGEYGGSGLAITKKIPDGKLDAAKKFVEYVTTNDEGIDARVSNGSFPATTKTLNQKDFLAKTTLRNTDGSDNEFFGGQKYNEIFSQAAKDVTGKWEFLPFEPYARSVYNDNMGSFFAGKTSFRTAADNWQKALKDYAKDQGFTVQ
# What was measured:
# Assay in all cases: glycan array binding signal (z-score within array); higher = stronger binding
# Conditions in all cases: glycan notation: IUPAC condensed, linker removed
# Fuc(a1-2)Gal = target: Fuc(a1-2)Gal
# Method in brief: (§1)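 The binding signal is a Z-score computed within each array. Data were drawn from 3228 arrays in the Consortium for Functional Glycomics database, restricted to those with a known protein sequence. Scores were averaged over arrays of the same protein sequence at different concentrations or buffers, and over linkers, and negative values can be taken as non-binding.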
# Fuc(a1-2)Gal(b1-3)GalNAc = target: Fuc(a1-2)Gal(b1-3)GalNAc
# Method in brief: as §1
# [1] = target: Fuc(a1-2)Gal(b1-3)GlcNAc(b1-2)Man(a1-3)[Fuc(a1-2)Gal(b1-3)GlcNAc(b1-2)Man(a1-6)]Man(b1-4)GlcNAc(b1-4)[Fuc(a1-6)]GlcNAc
# Method in brief: as §1
# [2] = target: Fuc(a1-2)Gal(b1-3)GlcNAc6S
# Method in brief: as §1
# Fuc(a1-2)Gal6S(b1-4)Glc = target: Fuc(a1-2)Gal6S(b1-4)Glc
# Method in brief: as §1
# [3] = target: Fuc(a1-2)[Gal(a1-3)]Gal(b1-4)[Fuc(a1-3)]GlcNAc(b1-3)GalNAc
# Method in brief: as §1
# [4] = target: Fuc(a1-2)[Gal(a1-4)]Gal(b1-4)GlcNAc
# Method in brief: as §1
# [5] = target: Fuc(a1-2)[GalNAc(a1-3)]Gal(b1-4)Glc
# Method in brief: as §1
# [6] = target: Fuc(a1-2)[GalNAc(a1-3)]Gal(b1-4)[Fuc(a1-3)]GlcNAc
# Method in brief: as §1
# [7] = target: Fuc(a1-3)[Gal(b1-4)]GlcNAc(b1-3)Gal(b1-4)[Fuc(a1-3)]GlcNAc(b1-3)Gal(b1-4)[Fuc(a1-3)]GlcNAc
# Method in brief: as §1
# [8] = target: Fuc(a1-3)[Gal(b1-4)]GlcNAc(b1-3)GalNAc
# Method in brief: as §1
# Fuc(b1-3)GlcNAc = target: Fuc(b1-3)GlcNAc
# Method in brief: as §1
# [9] = target: Gal(a1-3)Gal(b1-4)GlcNAc(b1-2)Man
# Method in brief: as §1
# [10] = target: Gal(a1-3)Gal(b1-4)GlcNAc(b1-3)GalNAc
# Method in brief: as §1
# [11] = target: Gal(b1-3)[Fuc(a1-4)]GlcNAc(b1-3)Gal(b1-4)[Fuc(a1-3)]GlcNAc
# Method in brief: as §1
# [12] = target: Gal(b1-3)[GlcNAc(b1-6)]GalNAc
# Method in brief: as §1
# [13] = target: Gal(b1-4)GalNAc(a1-3)[Fuc(a1-2)]Gal(b1-4)GlcNAc
# Method in brief: as §1
# [14] = target: Gal(b1-4)GlcNAc(b1-2)Man(a1-3)[Gal(b1-4)GlcNAc(b1-2)Man(a1-6)]Man(b1-4)GlcNAc(b1-4)[Fuc(a1-6)]GlcNAc
# Method in brief: as §1
# [15] = target: Gal(b1-4)GlcNAc(b1-2)Man(a1-3)[Gal(b1-4)GlcNAc(b1-2)Man(a1-6)][Gal(b1-4)GlcNAc(b1-4)]Man(b1-4)GlcNAc(b1-4)[Fuc(a1-6)]GlcNAc
# Method in brief: as §1
# [16] = target: Gal(b1-4)GlcNAc(b1-3)Gal(b1-4)Glc
# Method in brief: as §1
# [17] = target: Gal(b1-4)GlcNAc(b1-3)Gal(b1-4)GlcNAc(b1-3)Gal(b1-4)GlcNAc
# Method in brief: as §1
# [18] = target: Gal(b1-4)GlcNAc(b1-3)Gal(b1-4)GlcNAc(b1-3)Gal(b1-4)GlcNAc(b1-2)Man(a1-3)[Gal(b1-4)GlcNAc(b1-3)Gal(b1-4)GlcNAc(b1-3)Gal(b1-4)GlcNAc(b1-2)Man(a1-6)]Man(b1-4)GlcNAc(b1-4)GlcNAc
# Method in brief: as §1
# [19] = target: Gal(b1-4)GlcNAc(b1-3)Gal(b1-4)GlcNAc(b1-3)Gal(b1-4)GlcNAc(b1-2)Man(a1-3)[Gal(b1-4)GlcNAc(b1-3)Gal(b1-4)GlcNAc(b1-3)Gal(b1-4)GlcNAc(b1-2)Man(a1-6)]Man(b1-4)GlcNAc(b1-4)[Fuc(a1-6)]GlcNAc
# Method in brief: as §1
# [20] = target: Gal(b1-4)GlcNAc(b1-3)Gal(b1-4)GlcNAc(b1-3)Gal(b1-4)GlcNAc(b1-2)[Gal(b1-4)GlcNAc(b1-3)Gal(b1-4)GlcNAc(b1-3)Gal(b1-4)GlcNAc(b1-6)]Man(a1-6)[Gal(b1-4)GlcNAc(b1-3)Gal(b1-4)GlcNAc(b1-3)Gal(b1-4)GlcNAc(b1-2)Man(a1-3)]Man(b1-4)GlcNAc(b1-4)[Fuc(a1-6)]GlcNAc
# Method in brief: as §1
# [21] = target: Gal(b1-4)GlcNAc(b1-3)Gal(b1-4)GlcNAc(b1-3)Gal(b1-4)GlcNAc(b1-3)Gal(b1-4)GlcNAc(b1-2)Man(a1-3)[Gal(b1-4)GlcNAc(b1-3)Gal(b1-4)GlcNAc(b1-3)Gal(b1-4)GlcNAc(b1-3)Gal(b1-4)GlcNAc(b1-2)Man(a1-6)]Man(b1-4)GlcNAc(b1-4)GlcNAc
# Method in brief: as §1
# [22] = target: Gal(b1-4)GlcNAc(b1-3)Gal(b1-4)GlcNAc(b1-3)Gal(b1-4)GlcNAc(b1-3)Gal(b1-4)GlcNAc(b1-2)Man(a1-3)[Gal(b1-4)GlcNAc(b1-3)Gal(b1-4)GlcNAc(b1-3)Gal(b1-4)GlcNAc(b1-3)Gal(b1-4)GlcNAc(b1-2)Man(a1-6)]Man(b1-4)GlcNAc(b1-4)[Fuc(a1-6)]GlcNAc
# Method in brief: as §1
binder,measurement,setting,value
B1,glycan array binding signal (z-score),Fuc(a1-2)Gal,-0.221
same,glycan array binding signal (z-score),Fuc(a1-2)Gal(b1-3)GalNAc,-0.216
same,glycan array binding signal (z-score),[1],-0.181
same,glycan array binding signal (z-score),[2],-0.234
same,glycan array binding signal (z-score),Fuc(a1-2)Gal6S(b1-4)Glc,-0.199
same,glycan array binding signal (z-score),[3],-0.208
same,glycan array binding signal (z-score),[4],-0.23
same,glycan array binding signal (z-score),[5],-0.222
same,glycan array binding signal (z-score),[6],-0.217
same,glycan array binding signal (z-score),[7],-0.21
same,glycan array binding signal (z-score),[8],-0.216
same,glycan array binding signal (z-score),Fuc(b1-3)GlcNAc,-0.226
same,glycan array binding signal (z-score),[9],-0.214
same,glycan array binding signal (z-score),[10],-0.225
same,glycan array binding signal (z-score),[11],-0.203
same,glycan array binding signal (z-score),[12],-0.224
same,glycan array binding signal (z-score),[13],-0.218
same,glycan array binding signal (z-score),[14],-0.204
same,glycan array binding signal (z-score),[15],-0.231
same,glycan array binding signal (z-score),[16],6.34
same,glycan array binding signal (z-score),[17],6.94
same,glycan array binding signal (z-score),[18],5.11
same,glycan array binding signal (z-score),[19],4.38
same,glycan array binding signal (z-score),[20],7.51
same,glycan array binding signal (z-score),[21],5.3
same,glycan array binding signal (z-score),[22],4.85
